Source: paper PMC11006913

Each sequence was assayed against HOXC9 (Homo sapiens, UniProt P31274 178-260, K195R) (assay: PBM; 200 nM protein, PBS). Conditions: dsDNA, one strand shown.
Sequence of HOXC9 (Homo sapiens, UniProt P31274 178-260, K195R) (P31274 178-260 K195R): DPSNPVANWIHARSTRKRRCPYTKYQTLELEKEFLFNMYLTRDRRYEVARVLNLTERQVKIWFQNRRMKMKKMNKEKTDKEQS

Sequence | binding signal
ATGAACTA | 10.9 upbm affinity estimate (log intensity, higher = more binding, comparable within an allelic series)
CACTAATA | 11.3 upbm affinity estimate (log intensity, higher = more binding, comparable within an allelic series)
CCCCAGGG | 9.62 upbm affinity estimate (log intensity, higher = more binding, comparable within an allelic series)
CCTCTGGA | 9.66 upbm affinity estimate (log intensity, higher = more binding, comparable within an allelic series)
CGTAAAGA | 11.1 upbm affinity estimate (log intensity, higher = more binding, comparable within an allelic series)
CTGCATAA | 11.2 upbm affinity estimate (log intensity, higher = more binding, comparable within an allelic series)
ATATTGCA | 11.2 upbm affinity estimate (log intensity, higher = more binding, comparable within an allelic series)
GAGAGCTC | 9.48 upbm affinity estimate (log intensity, higher = more binding, comparable within an allelic series)
CTGTTATA | 11.5 upbm affinity estimate (log intensity, higher = more binding, comparable within an allelic series)
CGGGAGCC | 9.62 upbm affinity estimate (log intensity, higher = more binding, comparable within an allelic series)
CGCATTTA | 11.1 upbm affinity estimate (log intensity, higher = more binding, comparable within an allelic series)
CTGGACGC | 9.6 upbm affinity estimate (log intensity, higher = more binding, comparable within an allelic series)
AGCCGACC | 9.56 upbm affinity estimate (log intensity, higher = more binding, comparable within an allelic series)
TGATTGCA | 11.1 upbm affinity estimate (log intensity, higher = more binding, comparable within an allelic series)
CTATAGAA | 11.1 upbm affinity estimate (log intensity, higher = more binding, comparable within an allelic series)
ACTTTACG | 11.5 upbm affinity estimate (log intensity, higher = more binding, comparable within an allelic series)
TTCATAAA | 11.7 upbm affinity estimate (log intensity, higher = more binding, comparable within an allelic series)
AGGACGTG | 9.73 upbm affinity estimate (log intensity, higher = more binding, comparable within an allelic series)
AGGGGGTG | 9.33 upbm affinity estimate (log intensity, higher = more binding, comparable within an allelic series)
CCTGCACC | 9.28 upbm affinity estimate (log intensity, higher = more binding, comparable within an allelic series)

Sequence | binding signal
CACCATTA | 11.9 upbm affinity estimate (log intensity, higher = more binding, comparable within an allelic series)
CCGGAAGG | 9.63 upbm affinity estimate (log intensity, higher = more binding, comparable within an allelic series)
CCAGCCCG | 9.66 upbm affinity estimate (log intensity, higher = more binding, comparable within an allelic series)
AGGGACCC | 9.58 upbm affinity estimate (log intensity, higher = more binding, comparable within an allelic series)
TAAGAATA | 10.9 upbm affinity estimate (log intensity, higher = more binding, comparable within an allelic series)
AGTATTAT | 11.6 upbm affinity estimate (log intensity, higher = more binding, comparable within an allelic series)
TTATACAA | 11.1 upbm affinity estimate (log intensity, higher = more binding, comparable within an allelic series)
AGACCAGG | 9.63 upbm affinity estimate (log intensity, higher = more binding, comparable within an allelic series)
CGGTCCAG | 9.64 upbm affinity estimate (log intensity, higher = more binding, comparable within an allelic series)
ATCTACTA | 11 upbm affinity estimate (log intensity, higher = more binding, comparable within an allelic series)
AGTATAAC | 11 upbm affinity estimate (log intensity, higher = more binding, comparable within an allelic series)
GGGGGGCA | 9.42 upbm affinity estimate (log intensity, higher = more binding, comparable within an allelic series)
ATCTTTAA | 11.4 upbm affinity estimate (log intensity, higher = more binding, comparable within an allelic series)
ATGTTAAC | 11.1 upbm affinity estimate (log intensity, higher = more binding, comparable within an allelic series)
CGGTGCCA | 9.43 upbm affinity estimate (log intensity, higher = more binding, comparable within an allelic series)
ATTGTATG | 11.1 upbm affinity estimate (log intensity, higher = more binding, comparable within an allelic series)
AGCCCGGC | 9.63 upbm affinity estimate (log intensity, higher = more binding, comparable within an allelic series)
ACTAAATA | 11.6 upbm affinity estimate (log intensity, higher = more binding, comparable within an allelic series)
ATAGTCAA | 10.7 upbm affinity estimate (log intensity, higher = more binding, comparable within an allelic series)
GGGCCCCC | 9.38 upbm affinity estimate (log intensity, higher = more binding, comparable within an allelic series)

The sequences below were run against HOXC9 (Homo sapiens, UniProt P31274 178-260) (assay: PBM; 200 nM protein, PBS). Conditions: dsDNA, one strand shown.
Sequence of HOXC9 (Homo sapiens, UniProt P31274 178-260) (P31274 178-260): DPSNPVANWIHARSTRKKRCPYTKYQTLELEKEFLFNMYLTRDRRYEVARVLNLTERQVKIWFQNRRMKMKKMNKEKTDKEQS

Sequence | binding signal
ATGAACTA | 10.9 upbm affinity estimate (log intensity, higher = more binding, comparable within an allelic series)
CACTAATA | 11.4 upbm affinity estimate (log intensity, higher = more binding, comparable within an allelic series)
CCCCAGGG | 9.8 upbm affinity estimate (log intensity, higher = more binding, comparable within an allelic series)
CCTCTGGA | 9.58 upbm affinity estimate (log intensity, higher = more binding, comparable within an allelic series)
CGTAAAGA | 11.2 upbm affinity estimate (log intensity, higher = more binding, comparable within an allelic series)
CTGCATAA | 11.1 upbm affinity estimate (log intensity, higher = more binding, comparable within an allelic series)
ATATTGCA | 11.2 upbm affinity estimate (log intensity, higher = more binding, comparable within an allelic series)
GAGAGCTC | 9.56 upbm affinity estimate (log intensity, higher = more binding, comparable within an allelic series)
CTGTTATA | 11.5 upbm affinity estimate (log intensity, higher = more binding, comparable within an allelic series)
CGGGAGCC | 9.73 upbm affinity estimate (log intensity, higher = more binding, comparable within an allelic series)
CGCATTTA | 11.2 upbm affinity estimate (log intensity, higher = more binding, comparable within an allelic series)
CTGGACGC | 9.69 upbm affinity estimate (log intensity, higher = more binding, comparable within an allelic series)
AGCCGACC | 9.71 upbm affinity estimate (log intensity, higher = more binding, comparable within an allelic series)
TGATTGCA | 11 upbm affinity estimate (log intensity, higher = more binding, comparable within an allelic series)
CTATAGAA | 11 upbm affinity estimate (log intensity, higher = more binding, comparable within an allelic series)
ACTTTACG | 11.7 upbm affinity estimate (log intensity, higher = more binding, comparable within an allelic series)
TTCATAAA | 11.7 upbm affinity estimate (log intensity, higher = more binding, comparable within an allelic series)
AGGACGTG | 9.75 upbm affinity estimate (log intensity, higher = more binding, comparable within an allelic series)
AGGGGGTG | 9.51 upbm affinity estimate (log intensity, higher = more binding, comparable within an allelic series)
CCTGCACC | 9.29 upbm affinity estimate (log intensity, higher = more binding, comparable within an allelic series)

Sequence | binding signal
CACCATTA | 11.9 upbm affinity estimate (log intensity, higher = more binding, comparable within an allelic series)
CCGGAAGG | 9.81 upbm affinity estimate (log intensity, higher = more binding, comparable within an allelic series)
CCAGCCCG | 9.72 upbm affinity estimate (log intensity, higher = more binding, comparable within an allelic series)
AGGGACCC | 9.44 upbm affinity estimate (log intensity, higher = more binding, comparable within an allelic series)
TAAGAATA | 10.8 upbm affinity estimate (log intensity, higher = more binding, comparable within an allelic series)
AGTATTAT | 11.6 upbm affinity estimate (log intensity, higher = more binding, comparable within an allelic series)
TTATACAA | 11.1 upbm affinity estimate (log intensity, higher = more binding, comparable within an allelic series)
AGACCAGG | 9.68 upbm affinity estimate (log intensity, higher = more binding, comparable within an allelic series)
CGGTCCAG | 9.66 upbm affinity estimate (log intensity, higher = more binding, comparable within an allelic series)
ATCTACTA | 10.7 upbm affinity estimate (log intensity, higher = more binding, comparable within an allelic series)
AGTATAAC | 11 upbm affinity estimate (log intensity, higher = more binding, comparable within an allelic series)
GGGGGGCA | 9.53 upbm affinity estimate (log intensity, higher = more binding, comparable within an allelic series)
ATCTTTAA | 11.3 upbm affinity estimate (log intensity, higher = more binding, comparable within an allelic series)
ATGTTAAC | 11.1 upbm affinity estimate (log intensity, higher = more binding, comparable within an allelic series)
CGGTGCCA | 9.52 upbm affinity estimate (log intensity, higher = more binding, comparable within an allelic series)
ATTGTATG | 11 upbm affinity estimate (log intensity, higher = more binding, comparable within an allelic series)
AGCCCGGC | 9.75 upbm affinity estimate (log intensity, higher = more binding, comparable within an allelic series)
ACTAAATA | 11.5 upbm affinity estimate (log intensity, higher = more binding, comparable within an allelic series)
ATAGTCAA | 10.7 upbm affinity estimate (log intensity, higher = more binding, comparable within an allelic series)
GGGCCCCC | 9.62 upbm affinity estimate (log intensity, higher = more binding, comparable within an allelic series)
